Assay outcomes: PubChem BioAssay, National Center for Advancing Translational Sciences (NCATS)
Cycloheximide cs = Cycloheximide Counterscreen for Small Molecule Inhibitors of Shiga Toxin; cell reporter, cycloheximide protein synthesis inhibition counterscreen; max response, %; actives 12% (n = 300,000); AID 2314, 2010; in the data active means max response mostly above about 13%, no sharp cut-off; inactive means mostly below about 14%; further: read at 38.3 µM for the half of the compounds with a filed dose
FBPA Giardia inh = qHTS Assay for Inhibitors of Fructose-1,6-bisphosphate Aldolase from Giardia Lamblia. purified Giardia FBPA. Potency, µM (titrated, usually from 59.6 µM), hits mostly inhibitors. actives 0.71% (n = 290,000); further: nearly all actives have a fitted effect of over 55% in size
Target sequence (A8B2U2 whole entry, looked up): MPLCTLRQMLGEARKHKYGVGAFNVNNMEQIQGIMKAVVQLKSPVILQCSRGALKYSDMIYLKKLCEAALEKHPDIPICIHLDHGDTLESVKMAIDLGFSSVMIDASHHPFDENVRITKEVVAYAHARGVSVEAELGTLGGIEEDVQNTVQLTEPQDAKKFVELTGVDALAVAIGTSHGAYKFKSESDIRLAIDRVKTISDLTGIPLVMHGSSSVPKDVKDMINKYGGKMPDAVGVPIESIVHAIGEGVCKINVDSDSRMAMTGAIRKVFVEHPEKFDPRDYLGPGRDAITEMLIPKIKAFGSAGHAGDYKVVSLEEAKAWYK
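Giardia FBPA (40 nM reagent) was preincubated 10 min at RT with compound (up to 57.5 uM final), then substrate plus GAPDH/TPI/NAD/arsenate coupling system with diaphorase/resazurin was added; resorufin fluorescence (525/598 nm) was read after 20 min.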
Tb PYK inh = qHTS of Trypanosoma Brucei Inhibitors; pyruvate kinase (Trypanosoma brucei), Q57TT1; TbPYK enzyme, Kinase-Glo Plus ATP luminescence, 45 min; Potency, µM (doses to about 76.8 µM), most hits filed as inhibitors; actives 0.12% (n = 410,000); AID 624173, 2012; further: nearly all actives have a fitted effect of over 50% in size
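Luminescent Kinase-Glo Plus end-point after 45 min room-temperature reaction of T. brucei pyruvate kinase started with 130 uM ADP (final). Buffer TEA 50 mM pH 7.2 with KCl, MgCl2, BSA, Tween-20; titration-based qHTS with fitted concentration-effect curves.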
LmPK inh = qHTS Assay for Inhibitors of Leishmania Mexicana Pyruvate Kinase (LmPK); actives 0.37% (n = 290,000); purified LmPK, Kinase-Glo ATP luminescence, 1 h; Q27686; Potency, µM (series often up to 57.5 µM), most hits filed as inhibitors
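qHTS format; LmPK 0.1 nM; substrates PEP 0.5 mM and ADP 0.1 mM. One-hour room-temperature incubation, then coupled luciferase luminescence; 0.5 nM enzyme wells mark activation.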
RE007 growth inh = qHTS Assay for Inhibitors of the HIV-1 protein Vpr; actives 0.21% (n = 360,000); S. pombe RE007 Vpr strain, BacTiter-Glo ATP luminescence, 24 h; AID 651644, 2012; Potency, µM (highest dose often 92.2 µM), actives largely listed as inhibitors; active means well fitted falling curve with a large enough effect; inconclusive means small, poorly fitted or top-dose-only effect; inactive means no such curve, though single readings can be large or run the other way; further: nearly all actives have a fitted effect of over 50% in size
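Fission yeast RE007 carrying one integrated HIV-1 vpr copy, seeded at OD 0.01 in PMG+AL medium with 23 nL pinned compound. Grown 24 h at 30 degrees; viability read by BacTiter-Glo luminescence after 5 min.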
Shiga toxin inh = A qHTS for Small Molecule Inhibitors of Shiga Toxin; Vero cells, Shiga toxin protein synthesis inhibition reporter; inhibition, % at 38.7 µM; actives 9.2% (n = 290,000); AID 2315, 2010; in the data active means inhibition mostly above about 28%, no sharp cut-off; inactive means mostly below about 43%
Of the large screens only hits and unclear results are named; the others gave an inactive call. The full list was thinned out, with hits kept by preference. Unless noted, the call rests on the fitted dose curve; in most records, active means well fitted curve in the direction sought with a large enough effect; inconclusive means small, poorly fitted or top-dose-only effect, or another doubt; inactive means no such curve, though single readings can be large; an effect the other way counts as inactive or inconclusive.

O=C(Nc1ccc(OCc2ccccc2)cc1)Nc1cccnc1	none
CN(Cc1ccco1)C(=O)c1c[nH]c2ccc(S(=O)(=O)Nc3ccc4c(c3)OCCO4)cc2c1=O	Cycloheximide cs 18
CC(=O)N[C@@H](c1ccccc1)[C@]1(C)C[C@H]1[C@@H](C)C(=O)Nc1ccc2ccccc2c1	none (no result: Cycloheximide cs, Tb PYK inh, LmPK inh, RE007 growth inh, Shiga toxin inh)
Cc1ccc([N+](=O)[O-])c(OCCN2CCc3ccccc3C2)c1	Cycloheximide cs 16, FBPA Giardia inh inconclusive
COc1cc2c(cc1OC)-c1cc(Nc3ccccc3Br)nc(=O)n1CC2	Cycloheximide cs 17
Cc1ccccc1NC(=O)c1cccc(C(F)(F)F)c1	none
O=C(Nc1ccc(F)cc1F)c1cc2c(=O)n3ccccc3nc2s1	none (no result: Cycloheximide cs, FBPA Giardia inh, LmPK inh, RE007 growth inh, Shiga toxin inh)
Cc1c2cnn(CC(=O)NCCc3ccccc3)c(=O)c2c(C)n1Cc1ccccc1Cl	none (no result: Cycloheximide cs, FBPA Giardia inh, LmPK inh, RE007 growth inh, Shiga toxin inh)
CC(=O)Nc1ccc(NC2=C(Cl)C(=O)c3ccccc3C2=O)cc1	FBPA Giardia inh inconclusive
CCOC(=O)c1ccccc1NC1(c2ccc(OC)cc2)C(=O)c2ccccc2C1=O	none (no result: Cycloheximide cs, FBPA Giardia inh, LmPK inh, RE007 growth inh, Shiga toxin inh)
COCC(=O)Nc1nnc(COc2ccc(Cl)cc2)s1	Cycloheximide cs 20.4, Shiga toxin inh 73.3
Clc1ccc(Cn2nnc(-c3ccc(N4CCOCC4)cc3)n2)cc1	none
CCC(=O)N1c2ccc(S(=O)(=O)NCc3ccccc3)cc2CC1C (stereo unspecified)	Cycloheximide cs 36
COc1cccc(NC(=O)CNC(=O)c2ccccc2)c1	Cycloheximide cs 26.9, Shiga toxin inh 76.5
COc1cccc(/C=N/N=C(\N)c2nonc2N)c1O	Cycloheximide cs 35.3, Shiga toxin inh 115.7
CCOC(=O)N1CCC(Nc2nc3ccccc3nc2NS(=O)(=O)c2ccc(Cl)cc2)CC1	Cycloheximide cs 30, Shiga toxin inh 96
Cc1ccccc1OCC(=O)OCC(=O)c1ccc(OC(=O)c2ccccc2)cc1	none
NC(=O)CSc1nnc(-c2ccc3c(c2)OCO3)o1	Cycloheximide cs 28, Shiga toxin inh 75
N#CC1=C(N)N(c2ccc(Cl)cc2)C2=C(C(=O)CCC2)C1c1cc(CN2CCOCC2)cs1 (stereo unspecified)	none (no result: Cycloheximide cs, FBPA Giardia inh, LmPK inh, RE007 growth inh, Shiga toxin inh)
Cc1cccc(/C=C2\CCC(=C3SCCCS3)C2=O)c1	Cycloheximide cs 44, LmPK inh inconclusive, Shiga toxin inh 80
COc1ccc(Oc2ccc(C(F)(F)F)cc2NC(=O)c2ccc(OC)cc2)cc1	none
Cc1ccc2c(c1)NC(=O)c1cccnc1N2	Cycloheximide cs 51
CCCCCn1c(-c2ccco2)nc2nc3ccccc3nc21	Cycloheximide cs 9.2
C[C@@H](NC(=O)[C@@H]1Cc2ccccc2CN1)C(=O)Nc1ccc2c(c1)OCO2	Cycloheximide cs 17.1
COc1ccc(Cn2c(CNS(=O)(=O)c3ccc(C)c(C)c3)nc3cccnc32)cc1	none (no result: Cycloheximide cs, FBPA Giardia inh, LmPK inh, RE007 growth inh, Shiga toxin inh)
O=C(CSc1nnc(Cc2ccccc2)o1)c1ccc(F)cc1	Cycloheximide cs 8.0
COc1ccc(OC(=O)c2nc(SCc3ccccc3C)ncc2Cl)cc1	none (no result: Cycloheximide cs, FBPA Giardia inh, LmPK inh, RE007 growth inh, Shiga toxin inh)
COc1ccccc1N1CCN(C(=O)/C=C/c2ccc3c(c2)OCO3)CC1	none
O=[N+]([O-])c1ccccc1Oc1ccccc1Cl	Cycloheximide cs 15
CC(C)N(c1ccccc1)c1ccc(NC(=S)NCCN(C)C)cc1	none
CC(C1CCCC(=O)C1)[N+](=O)[O-] (stereo unspecified)	none (no result: Cycloheximide cs, Tb PYK inh, LmPK inh, RE007 growth inh, Shiga toxin inh)
Cc1cc(C(=O)NCC(=O)Nc2c(C)cccc2C)c(C)o1	none
Cc1cccc(-c2nc3c4ccccc4nc(N4CCN(c5cccc(Cl)c5)CC4)n3n2)c1	none (no result: Cycloheximide cs, FBPA Giardia inh, LmPK inh, RE007 growth inh, Shiga toxin inh)
O=C(Nc1ccc2nccnc2c1)c1cnccn1	Cycloheximide cs 19.3, Shiga toxin inh 46.9
O=C(Nc1nccs1)c1ccc[nH]c1=O	Cycloheximide cs 25.3 (no result: Shiga toxin inh)
CCOC(=O)c1ccc(NC(=O)N2CCN(C3CCCCC3)CC2)cc1	none
Cc1cc(NC2CCCC2)n2ncc(-c3ccccc3)c2n1	Cycloheximide cs 23
Brc1cccc2sc(N3CCN(c4ccccc4)CC3)nc12	Cycloheximide cs 24.0, Shiga toxin inh 30.0
COc1ccc(C2CC(c3ccc(F)cc3)=NN2c2ccccc2)cc1OC (stereo unspecified)	Cycloheximide cs 26, Shiga toxin inh 90
Cc1ccc(Cn2ccsc2=NC(=O)COC(=O)c2ccc(O)cc2O)cc1	Cycloheximide cs 37.6, Shiga toxin inh 135.2
Fc1ccc(NC(=S)Nc2ccc(Cl)cc2Cl)cc1	Cycloheximide cs 22
CSC(=S)N/N=C/c1ccc(N(C)C)cc1	Cycloheximide cs 42.5, Shiga toxin inh 68.2
Cc1ccn2c(Nc3ccc4c(c3)OCCO4)c(-c3ccc(N(C)C)cc3)nc2c1	none (no result: Cycloheximide cs, FBPA Giardia inh, LmPK inh, RE007 growth inh, Shiga toxin inh)
C[C@H]1COC(=O)[C@H]2CCCN2C(=O)[C@@H](C)COC(=O)[C@H](Cc2ccccc2)NC1=O	none (no result: Cycloheximide cs, Tb PYK inh, LmPK inh, RE007 growth inh, Shiga toxin inh)
COc1cccc(Cn2c(=O)n(CC3CCC(C(=O)N4CCOCC4)CC3)c(=O)c3sccc32)c1 (stereo unspecified)	none (no result: Cycloheximide cs, FBPA Giardia inh, LmPK inh, RE007 growth inh, Shiga toxin inh)
Cc1ccc(N2CC(NC(=O)c3ccccc3C(F)(F)F)CC2=O)cc1C (stereo unspecified)	none (no result: Cycloheximide cs, FBPA Giardia inh, LmPK inh, RE007 growth inh, Shiga toxin inh)
O=C(O)CCCC(=O)Nc1nc(-c2ccccc2)cs1	none
COC(=O)CCC(=O)c1oc2ccc(OC)cc2c1N	Cycloheximide cs 39.6
CC(=O)c1ccc(OC(=O)N(c2ccccc2)c2ccccc2)cc1	none
COc1ccc(N2Cc3ccccc3/C2=N\C(=O)Nc2ccccc2)cc1	Cycloheximide cs 23
CCOc1ccc(NC(=O)CSc2nnc3c(C)cc4ccccc4n23)cc1	none (no result: Cycloheximide cs, FBPA Giardia inh, LmPK inh, RE007 growth inh, Shiga toxin inh)
